Source: PubChem BioAssay
Cruzain inh Det – cruzain (T. cruzi) inhibition with detergent | P25779 | purified cruzain, Z-FR-AMC fluorescence, 0.01% Triton | Potency, µM, inactives show max response, negative = inhibition, actives largely listed as inhibitors | 0.43% of 200,000 active;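 also: plate controls were neutral wells for no effect and buffer without enzyme for full effect; nearly all actives have a fitted effect of over 40% in size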
Target sequence (P25779 123-467 limits assumed): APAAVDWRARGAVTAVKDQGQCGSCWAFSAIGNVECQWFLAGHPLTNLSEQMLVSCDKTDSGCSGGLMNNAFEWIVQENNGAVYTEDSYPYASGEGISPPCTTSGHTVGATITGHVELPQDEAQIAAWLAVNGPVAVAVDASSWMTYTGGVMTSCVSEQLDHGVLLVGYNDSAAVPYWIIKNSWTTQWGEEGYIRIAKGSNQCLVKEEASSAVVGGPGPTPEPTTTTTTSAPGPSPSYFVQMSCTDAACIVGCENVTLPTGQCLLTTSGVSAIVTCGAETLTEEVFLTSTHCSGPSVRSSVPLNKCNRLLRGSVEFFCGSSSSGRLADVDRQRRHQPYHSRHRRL
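Purified cruzain (1.5 nM final) was preincubated with compounds for 15 min at room temperature in 100 mM sodium acetate pH 5.5, 5 mM DTT, 0.01% Triton X-100. Reaction started with 2 uM Z-FR-AMC; AMC fluorescence change over 60 s gave activity.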
Cruzain inh noDet – inhibitors of Trypanosoma cruzi cruzain without detergent. P25779. Potency, µM, without a hit: max response, negative = inhibition, most hits filed as inhibitors. purified cruzain, Z-FR-AMC fluorescence, no detergent. 2.3% of 200,000 active;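 also: plate controls were enzyme without inhibitor for no effect and buffer without enzyme for full effect; nearly all actives have a fitted effect of over 40% in size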
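Detergent-free condition (0.00005% Triton X-100) in acetate buffer pH 5.5 with DTT. 1.5 nM enzyme and compound were pre-mixed 15 min, then 2 uM Z-FR-AMC substrate added; reaction progress from fluorescence change between first and third reads (60 s).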
Numbers without * were called inactive; ? = inconclusive. Compounds with a hit are over-represented: about 2.5% of the library has one in this group of screens. Calls follow the shape of the dose curve; as a rule, active = well fitted curve in the direction sought with a large enough effect; inconclusive = small, poorly fitted or top-dose-only effect, or another doubt; inactive = no such curve, though single readings can be large; an effect the other way counts as inactive or inconclusive. Potency is read from the fitted curve at half-maximal effect.

SMILES | Cruzain inh Det | Cruzain inh noDet
O=c1ccsn1Cc1ccccc1 | ? | 13µM*
Cc1ccc(Nc2sc(C(=O)c3ccccc3)c(N)c2S(=O)(=O)c2ccccc2)c(C)c1 | -4% | 10µM*
CCC(C)S(=O)(=O)c1oc(-c2ccc(F)cc2)nc1S(=O)(=O)c1ccc(F)cc1 (stereo not drawn) | -6% | 1%
CCOC(=O)C1CCN(C(=O)C2COc3ccccc3C2)CC1 (stereo not drawn) | -1% | -6%
N#Cc1c(NCCN)nc(NCc2ccccc2)c2c1CCN(Cc1ccccc1)C2 | -1% | 7.9µM*
Cc1sc(/C=C2\C(=O)ON=C2c2ccccc2)cc1Br | ? | 25µM*
N#Cc1c(NC(=O)c2ccccc2)sc2c1CCCCC2 | -10% | -1%
CC(=O)n1c(COS(C)(=O)=O)nc2ccccc21 | 5% | -14%
CCCCNc1oc(-c2ccc(OC)cc2)nc1S(=O)(=O)c1ccccc1 | 28µM* | ?
CC(=O)c1ccc(NC(=O)CCCN2C(=O)/C(=C/C(C)=C/c3ccccc3)SC2=S)cc1 | -9% | 32µM*
CCc1nn2c(=O)cc(COC(=O)C3CCCCC3)nc2s1 | -7% | -10%
Cc1ccc(S(=O)(=O)N2CCN(C(=O)CSc3ncc(C(F)(F)F)cc3Cl)CC2)cc1 | -4% | 7%
Cc1ccc(NC(=O)C(CC(C)C)NS(=O)(=O)c2ccc3c(c2)oc(=O)n3C)c(C)c1 (stereo not drawn) | 0% | -5%
O=C(C1=NN(c2ccccc2)C2C(=O)N(c3cccc(Cl)c3)C(=O)C12)c1ccccc1 (stereo not drawn) | -7% | ?
COc1ccc(CCNC(=O)Cn2nc(C)n3c(cc4occc43)c2=O)cc1OC | -1% | -12%
Cc1cccc(C(=O)N2c3ccccc3C(=O)OC2c2ccc3c(c2)OCO3)c1 (stereo not drawn) | 0% | ?
CCOC(=O)C(CC)Sc1ncnc2sc3c(c12)CCCC3 (stereo not drawn) | -8% | -3%
COC(=O)c1sc(-c2ccccc2)cc1NC(=O)Nc1ccc(Cl)cc1 | -3% | ?
Cc1nn(C(C)(C)C)c(OC(=O)c2ccc3c(c2)OCO3)c1S(=O)(=O)c1ccccc1 | -6% | 7%
COc1ccc(N(CC(=O)N/N=C/c2ccc(-c3ccc([N+](=O)[O-])cc3)o2)S(=O)(=O)c2ccc(C)cc2)cc1 | 0% | 4µM*
COc1cc(OC)c2c(-c3cccc(-c4ccc(CO)cc4)c3)cc(=O)oc2c1 | -1% | 3%
Cc1ccc(NS(=O)(=O)c2ccc3[nH]c4c(c3c2)CCCCCC4)cc1 | -6% | -25%
COc1ccc(N2CCN(C(=O)c3ccncc3)CC2)cc1 | 6% | 2%
CCn1nc(C)c(NC(=O)/C=C/c2ccc(OC)c(COc3ccc(Cl)cc3Br)c2)c1C | -2% | 3%
Cc1cc(C)cc(NC(=O)N2CCN(C)c3ncccc32)c1 | 1% | -9%
SMILES | Cruzain inh Det | Cruzain inh noDet
Cc1nn(C(C)C(=O)N2CCN(c3ccc(Cl)cc3)CC2)c(=O)c2cc3occc3n12 (stereo not drawn) | -7% | ?
COc1cc(/C=C(\C#N)c2nc3ccc(C)cc3[nH]2)ccc1OC(C)C | -1% | 4%
Cc1cc(NC(=O)N(C)CCc2c(C)nn(C)c2C)ccc1Br | -1% | 1%
COC(=O)c1cc2oc(C)cc2n1Cc1ccc(Cl)cc1 | -1% | -20%
COc1cccc(C(=O)c2sc(Nc3ccc(C)cc3C)c(S(=O)(=O)c3ccccc3)c2N)c1 | -4% | 7.9µM*
O=C(NCc1ccc2c(c1)CCN2C(=O)c1ccc(F)cc1)c1cc2ccccc2[nH]1 | 2% | ?
CCOC(=O)c1ccc(N=Cc2nc3ccccc3n2C)cc1 | -1% | 4%
O=C(Cn1c(=O)sc2ccccc21)Nc1ccc(S(=O)(=O)N2CCCCC2)cc1 | -5% | 32µM*
CCn1c(CC(=O)Nc2ccc(C)c(Cl)c2)nnc1SCC(=O)Nc1nc(C)cs1 | 9% | ?
COC(=O)c1c(NC(=O)CSc2ncnc3c2cnn3-c2ccccc2Cl)sc2c1CCCC2 | -6% | 3.2µM*
CC(C)c1ccc(CN(Cc2ccco2)c2cnc(S(C)(=O)=O)nc2C(=O)Nc2ccc(F)cc2)cc1 | -3% | 16µM*
COc1ccccc1NS(=O)(=O)c1cc(NC(=O)c2cccs2)ccc1N1CCCC1 | -9% | ?
COc1ccc(OC)c(/C=N/NC(=O)Cc2nc3ccccc3[nH]2)c1 | 22µM* | ?
Cc1ccc(CNC(=O)c2ccc(Nc3nc4ccccc4n4nnnc34)cc2)cc1 | -1% | -12%
CC(=O)O[C@H]1C[C@H]2CC[C@@H]3[C@@H](CC[C@]4(C)[C@H](OC(C)=O)[C@H]([N+]5(C)CCCCC5)C[C@@H]34)[C@]2(C)C[C@H]1[N+]1(C)CCCCC1 | -1% | -14%
Cc1ccc(NC(=O)Cn2c(=O)n(Cc3nc(-c4ccccc4)no3)c(=O)c3cc4c(cc32)OCO4)cc1C | -2% | 10µM*
COc1cccc(/C=C/C(=C2/C(=O)N(c3ccccc3)N=C2C)c2ccccc2)c1OC | -4% | -15%
Cc1c(Cl)cccc1-c1ccc(CNCCSc2nnnn2-c2ccccc2)o1 | 13µM* | 7.9µM*
COc1ccccc1-c1cc(C(=O)N/N=C/c2cccs2)c2ccccc2n1 | -10% | -13%
COc1ccc(-c2csc(C3=C(O)CN(Cc4ccc(Cl)cc4)C3=N)n2)cc1OC | -6% | -10%
CCOc1cc(C2Nc3cccc4cccc(c34)N2)ccc1O | -2% | 16µM*
COc1ccc(-c2nn(-c3ccccc3)cc2/C=N/NC(=O)c2ccc(Br)o2)cc1 | 0% | 25µM*
COc1ccc(NS(=O)(=O)c2ccc(N/N=C/c3ccc(N4CCOCC4)cc3)c([N+](=O)[O-])c2)cc1 | -5% | 25µM*
COc1cccc(/C=N/NC(=O)c2nc(-c3ccccc3)cc(-c3ccccc3)n2)c1O | -1% | 13µM*
CC(=O)OCN(C#N)c1nc(N(C)C)nc(N(C)C)n1 | -7% | -5%
SMILES | Cruzain inh Det | Cruzain inh noDet
COC(=O)c1ccc(CSc2nc3scc(-c4cccs4)c3c(=O)[nH]2)o1 | -7% | 16µM*
COc1ccc(Cl)cc1NC(=O)C/C(C)=N/NC(=O)CC#N | -5% | -5%
COc1ccc(OCCn2cc(C(=O)c3ccco3)c3ccccc32)cc1 | -7% | 10%
Cc1ccc(C(=O)NCC(=O)OCC(=O)NC2CCS(=O)(=O)C2)cc1C (stereo not drawn) | 16µM* | 25µM*
O=C(NC(=S)Nc1cccc(Cl)c1N1CCCCC1)c1ccc2c(c1)OCCO2 | -1% | 13µM*
Cc1ccc(C)c(N2CCN(C(=O)c3cc4c(=O)n(Cc5cccs5)ccc4nc3C)CC2)c1 | -12% | ?
Cc1ccc(C)c(N2CCN(C(=O)CN3CCSc4ccc(S(=O)(=O)N(C)C)cc43)CC2)c1 | -5% | -13%
Cc1ccc(Nc2nc(Nc3ccc(C)cc3)nc(SC3=NCCS3)n2)cc1 | 2% | 25µM*
Cc1ccc(NC(=O)CN2C(=O)C(c3ccc(C(C)(C)C)cc3)=NC2(C)C)cc1 | -6% | 24%
CCOC(=O)Cn1nnnc1CN(Cc1ccc(OC)cc1)Cc1cc2cc(C)ccc2[nH]c1=O | -8% | ?
Cc1ccc2nc(/C(C#N)=C\c3ccc(Oc4ccc([N+](=O)[O-])cn4)cc3)[nH]c2c1 | -1% | 10µM*
O=C(OCCO)c1ccccc1O | 1% | -2%
COCCn1c(-c2ccco2)csc1=Nc1cccnc1 | -3% | 0%
Cc1ccc2c(CC(=O)Nc3ccc(S(=O)(=O)N4CCCCC4C)cc3)coc2c1C (stereo not drawn) | -6% | ?
